From PubChem BioAssay AID463215 (Sanford-Burnham Center for Chemical Genomics, 2010)
Out of some 4,600 compounds screened, about 2,900 (63%) were called active.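 The calls were made as follows: active = inhibition of yeast growth at or above a set limit in either of two replicates at 10 µM; inactive = the rest.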 So high a share suggests a set chosen from earlier hits. Only a sample is shown.

Assay: growth inhibitors of wild-type TIM10 yeast, confirmation, counter-screen for tim10-1 synthetic lethality project, single concentration, luminescence, S. cerevisiae (AID 463215);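 also: isogenic wild-type TIM10 control yeast grown in succinate dextrose medium; this counterscreen used the strain with wild-type TIM10; 0% = yeast with DMSO and 100% = medium wells lacking yeast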
Details: S. cerevisiae tim10 strain growth, BacTiter-Glo luminescence, 24 h; at 10 µM; active compounds read high

Compound	inhibition
CSC1=N/C(=C\C=C\c2cccs2)C(=O)S1	56.8% (active)
Fc1ccc(-n2c(Cc3ccccc3)nnc2SCc2nc(-c3ccc(Cl)cc3)no2)cc1	37.8% (active)
O=C(CCN1CCc2ccccc2C(O)(c2ccccc2)C1)c1ccc2c(c1)OCCO2 (stereo not drawn)	46.2% (active)
O=S(=O)(NC1CCCCC1)c1ccc(F)c2ccccc12	29.4% (inactive)
O=C(Nc1cccc(S(=O)(=O)N2CCCC2)c1)c1cncc(Br)c1	-2.05% (inactive)
O=c1nc2s/c(=C\c3ccco3)c(=O)n2nc1Cc1ccccc1	56.5% (active)
COc1ccc(C(=O)O/N=C(\N)Cc2ccc(Cl)cc2Cl)cc1OC	86.7% (active)
Cc1ccc(Nc2nc(Cl)c(C=O)s2)cc1	10.7% (inactive)
CC1=C/C(=N\OS(=O)(=O)c2ccccc2)C=CC1=O	-32.8% (inactive)
CCOC(=O)CNC(=O)CSc1ncccc1-c1nc2ccccc2[nH]1	1.05% (inactive)
Cc1ccc(-c2ccc(/C=C(\C#N)C(N)=S)o2)c([N+](=O)[O-])c1	54.1% (active)
Cc1cc(C)n(-c2nc(SCC(=O)N3CCCC3)c3c4c(sc3n2)CCCC4)n1	23.4% (inactive)
O=C1c2ccccc2C(=O)N1CC1c2ccccc2CCN1S(=O)(=O)c1ccccc1 (stereo not drawn)	22.5% (inactive)
C=CS(=O)c1sc(Cl)c(N2CCOCC2)c1[N+](=O)[O-] (stereo not drawn)	87.5% (active)
CCc1ccc(OCC(=O)NCC(c2ccc(Cl)cc2)N2CCCCC2)cc1 (stereo not drawn)	44% (active)
CSCCC(NS(=O)(=O)/C=C/c1ccccc1)C(=O)N1CCC(C)CC1 (stereo not drawn)	2.25% (inactive)
CC(=O)Cc1nsc(NC(=O)c2ccc(Cl)cc2Cl)n1	17.2% (inactive)
Cc1[nH]c2ccccc2c1C(=O)COC(=O)c1c(-c2ccccc2)noc1C	36.8% (active)
COC(=O)c1sccc1NS(=O)(=O)c1ccc(F)cc1F	42.8% (active)
COc1ccc(-c2oc3ncn(Cc4ccco4)c(=N)c3c2-c2ccc(OC)cc2)cc1	38.8% (active)
Cc1csc(NC(=S)Nc2cccc(Cl)c2)n1	9.5% (inactive)
O=C(ON=C1CCN(S(=O)(=O)c2ccccc2)CC1)c1ccc(Cl)cc1	62.2% (active)

Compound	inhibition
O=c1[nH]cnc2c1c(-c1ccccc1)cn2-c1ccc(F)cc1	-25.6% (inactive)
CCn1c(/C=C/c2ccc([N+](=O)[O-])o2)nc2ccccc2c1=O	80.8% (active)
N#CC1(C#N)C(C(=O)C23CC4CC(CC(C4)C2)C3)C12CCOCC2 (stereo not drawn)	26.6% (inactive)
c1ccc(-c2cn3c(n2)CCc2ccc4cccnc4c2-3)cc1	37% (active)
O=C(O)CCCC(=O)Nc1ccccc1-n1ccnc1	-10.4% (inactive)
CC(C)CC(=O)NC(=S)Nc1ccc(F)cc1F	15.1% (inactive)
CCNC(=S)N(CCc1c(C)[nH]c2ccc(C)cc12)Cc1ccco1	20.2% (inactive)
COc1cccc(NC(=O)CSc2nccn(-c3ccc4c(c3)OCCO4)c2=O)c1	8.7% (inactive)
COc1ccc(C(=O)Nc2ccccc2C(=O)N/N=C/c2ccc(O)c(OC)c2)cc1	93.3% (active)
C[C@@H](NC(=O)OC(C)(C)C)c1nnc(S(=O)(=O)Cc2ccccc2)o1	43.6% (active)
CCn1c(CSCc2c(Cl)cccc2Cl)n[nH]c1=S	35.4% (active)
Cc1cc(C)n(CC(O)CN(c2ccccc2)S(=O)(=O)c2ccc3ccccc3c2)n1 (stereo not drawn)	2.2% (inactive)
COC(=O)c1c(NC(=O)COc2ccc(Cl)cc2Cl)sc2c1CC(C)(C)NC2(C)C	45.8% (active)
O=C(Nc1nc(-c2ccco2)c(-c2ccco2)s1)c1ccco1	39.9% (active)
c1ccc(-c2nnc3n2NC(c2ccc4c(c2)OCO4)S3)cc1 (stereo not drawn)	59.1% (active)
S=C(NCCCc1ccccc1)Nc1ccc(Br)cc1	31.7% (inactive)
O=C(CN1CCN(S(=O)(=O)c2ccc3ccccc3c2)CC1)NC(=O)NC1CCCCC1	23.4% (inactive)
Nc1ccccc1SC(C[N+](=O)[O-])c1ccccc1 (stereo not drawn)	53.5% (active)
O=C(Nc1ccc(Cl)c(Cl)c1)N1CC=C(c2ccccc2)CC1	33.3% (active)
CCc1sc(C(=O)N2CCN(CC(=O)Nc3cccc(F)c3)CC2)cc1C	60.8% (active)
Cc1ccc2nc(N(CCN(C)C)C(=O)C3=COCCO3)sc2c1	34.9% (active)
O=C1C=CC(=O)N1c1ccc(N2CCCCC2)cc1	85.4% (active)

Compound	inhibition
O=C(NCc1ccco1)c1cc2sccc2n1Cc1ccc(F)cc1	23.6% (inactive)
Cc1cc(N=Nc2ccc3ccccc3c2)ccc1O	88.4% (active)
COc1ccc(OC)c2sc(NC(=O)C3COc4ccccc4O3)nc12 (stereo not drawn)	34.8% (active)
Oc1ccccc1C1=NN(c2ccccc2)C(c2ccccc2)C1 (stereo not drawn)	70.5% (active)
COc1ccc(S(=O)(=O)N2CCN(C(C)C(=O)Nc3ccc(C(C)C)cc3)CC2)cc1 (stereo not drawn)	38.8% (active)
Cc1ccc(-c2nn(C(C)(C)C)c3ncnc(N)c23)cc1	54.8% (active)
COc1ccccc1-c1n[nH]c2c1[C@H](C)CC[C@H]2C(C)C	50.2% (active)
Cc1ccoc1C(=O)Nc1cccc(Oc2ccccc2)c1	61% (active)
CCOC(=O)C(=Cc1ccccc1OC)C(=O)OCC	27.6% (inactive)
c1ccc(C2=Nc3cccc4cccc(c34)N2)cc1	-39.8% (inactive)
Cc1ccc(NC(=O)c2cccs2)cc1S(=O)(=O)N(C)C	-1.3% (inactive)
Cc1cccc(NC(=S)NCc2ccc3[nH]c4c(c3c2)CCCC4)c1	34.5% (active)
Cc1cc(C)c(S(=O)(=O)c2ccccc2)c(OC(=O)c2c(F)cccc2Cl)n1	-5.1% (inactive)
C=CCNC(=O)c1ccc2c3n(nc2c1)-c1ccc(C)cc1CO3	45.5% (active)
CN(C)CCN(C(=O)C1=COCCO1)c1nc2ccc(Cl)cc2s1	69.3% (active)
O=[N+]([O-])c1ccc2c(c1)Nc1nc3ccccc3nc1N2	83.8% (active)
COc1ccc(NC(=S)NCC2CCN(c3ccc(OC)cc3)C2)cc1 (stereo not drawn)	-5.6% (inactive)
COc1nc(NC2CCCCC2)nc(N2CCCCCC2)n1	-15.7% (inactive)
O=C(NCCc1ccc(F)cc1)c1ccc(S(=O)(=O)N2CCCCC2)cc1	53.5% (active)
CC(C)(CCl)C(=O)Nc1ccc(Sc2ccc(F)cc2)cc1	41% (active)
Cc1cc(Nc2ccccc2)n(C(=O)c2ccc(N)cc2)n1	57.5% (active)
COc1ccc(Nc2cc(C)nc(-n3nc(C)cc3C)n2)cc1	34.1% (active)

Compound	inhibition
CC(=NCc1ccco1)c1c(C(F)(F)F)[nH]n(-c2nc3ccccc3s2)c1=O	57.4% (active)
O=S(=O)(ON(c1ccccc1)S(=O)(=O)c1ccccc1)c1ccccc1	-4.35% (inactive)
CC1CC(=S)Nc2ccccc2N1Cc1ccccc1 (stereo not drawn)	-14.8% (inactive)
O=C(Nc1ccc(C(F)(F)F)cc1)c1cccc(-n2cnnn2)c1	23.1% (inactive)
Oc1c(Cl)cc(Cl)c(Cl)c1Cc1c(O)c(Cl)cc(Cl)c1Cl	89.8% (active)
CCCc1nc2c(c(=O)c3ccccc3n2C)c(=O)n1C1CCCCCC1	-18.1% (inactive)
O=C(/C=C/c1cccs1)c1cc(Cl)ccc1OC(=O)N1CCOCC1	40.2% (active)
Cc1onc(NC(=O)c2ccc([N+](=O)[O-])o2)c1Br	53.8% (active)
Cc1ccccc1-c1nc(C#N)c(NCc2ccco2)o1	11.5% (inactive)
Cc1ccc2nc(-c3ccc(Br)cc3)cn2c1	38.8% (active)
C=C(C)COc1ccc(-c2n[nH]c(C)c2-c2ccccc2)c(O)c1	40.1% (active)
COc1ccc2nc(N3CCN(C(=O)c4ccc([N+](=O)[O-])o4)CC3)sc2c1	82.2% (active)
CC(NC(=S)Nc1ccccc1)C1COc2ccccc2O1 (stereo not drawn)	40.3% (active)
O=C(Nc1ccc(NC(=O)c2cccs2)cn1)c1ccco1	32.2% (active)
CCCCNC(=S)N/N=C1\CCCCc2ccccc21	34.3% (active)
COc1ccc(C(=O)Nc2ccc(-n3nncc3C(C)(C)C)cc2)cc1	21.1% (inactive)
N/C(=N\OC(=O)CCc1ccccc1)c1ccc(Cl)cc1	57.2% (active)
O=C(Oc1ccc([N+](=O)[O-])cc1)c1ccc2ccccc2n1	33.2% (active)
COc1ccc(O)c(C(=O)c2cnc3c(c2)c(-c2ccc(F)cc2)c(C#N)c(=O)n3C)c1	3.75% (inactive)
C=CCNC(=S)NNC(=O)COc1c(Cl)cc(Cl)cc1Cl	2.85% (inactive)
CCCCC1(C(=O)OCC)NC(c2ccc(O)cc2)C2C(=O)N(c3ccccc3)C(=O)C21 (stereo not drawn)	7% (inactive)
N#C/C(=C\c1cccnc1)C(=O)Nc1ccc(SC(F)F)cc1	42.2% (active)

Compound	inhibition
NS(=O)(=O)c1ccc(NC(=S)Nc2ccc(Br)c(Cl)c2)cc1	16.9% (inactive)
O=[N+]([O-])c1ccccc1S(=O)(=O)Nc1cccc2cccnc12	19.5% (inactive)
Cc1ccc(-c2noc(CSc3nnc(-c4ccncc4)n3-c3ccc(F)cc3)n2)cc1	30.2% (active)
CCc1cccc(CC)c1NC(=S)NCc1ccc2[nH]c(C)cc2c1	52.9% (active)
CCC(C)(C)n1nnnc1CN1CCN(c2nc3ccc(C)cc3cc2C#N)CC1	24.8% (inactive)
Cc1ccccc1OCC(=O)Nc1ccc(N2CCN(C(=O)C(C)C)CC2)c(Cl)c1	62.8% (active)
O=C(Nc1nnc(SCc2c(Cl)cccc2Cl)s1)C1CCCO1 (stereo not drawn)	41% (active)
CSC(=S)N/N=C/c1c[nH]c2ccccc12	20.1% (inactive)
Cc1oc2c(c1C(=O)N1CCOCC1)C(=O)c1ccccc1C2=O	22.8% (inactive)
O=C1Oc2ccccc2C(=O)/C1=C/c1ccccc1O	57.5% (active)
O=C(Oc1c(-c2ccco2)oc2ccccc2c1=O)c1cccnc1	48% (active)
COC(C/C=C/C(=O)[C@@H](C)OCc1ccccc1)OC	39.4% (active)
Cc1ccc(-c2ccnc3nc(Sc4ncc(C(F)(F)F)cc4Cl)nn23)cc1	29.6% (inactive)
O=[N+]([O-])c1ccc(C=Nc2ccc(Cl)cc2Cl)s1	44.1% (active)
CNC(=O)/C(C#N)=C/c1c(F)cccc1Cl	40.6% (active)
Cc1cccc(N=Nc2c(O)[nH]c3ccc(F)cc23)c1	40.8% (active)
O=C1[C@@H](c2ccccc2)[C@@H](c2ccccc2)N1c1cccnc1	61.4% (active)
Oc1ccccc1-c1cc(-c2ccc(Cl)cc2)n[nH]1	55.5% (active)
CNC(=S)N/N=C/c1cn(Cc2ccc(C)cc2)c2ccccc12	53.4% (active)
CC1(C)CCSC(/C=C/c2ccccc2)=N1	56.7% (active)
